The panel holds about 83,000 compounds, 20% with a hit somewhere; the sample as a whole holds those more often.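 The test compound was applied at a single concentration to cells in 96-well plates for 48 hours, and percent growth was recorded.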 A number with no mark means an inactive call. Activity calls are given as the source filed them. How the source made its calls: active means growth percent below 10; inactive means the rest.

The experiment deals with OVCAR-5 ovarian. In words: NCI-60 one-dose screen, 48 h (100 = growth as untreated, 0 = no growth, -100 = all killed). The following applies: 10 µM unless noted.
For `Cn1nc(C(F)(F)F)cc1-c1cc(Cl)c(OCc2ccc(Cl)cc2)c(-c2ccc(Cl)c(C(F)(F)F)c2)c1O`, the growth is 10.3%.

Turning to `CC(=O)O[C@H]1[C@H](CC#CC#CC[C@@H]2C[C@]3(C)[C@H]4CC=C5[C@H]6[C@@H](C)[C@H](C)CC[C@]6(C(=O)NCCN(CCN)CCN)CC[C@@]5(C)[C@]4(C)CC[C@H]3C(C)(C)[C@H]2OC(C)=O)C[C@]2(C)[C@H]3CC=C4[C@H]5[C@@H](C)[C@H](C)CC[C@]5(C(=O)NCCN(CCN)CCN)CC[C@@]4(C)[C@]3(C)CC[C@H]2C1(C)C`, the growth is 54.6%.

On to `CC(=O)c1ccc(Nc2nc(Cl)nc(Oc3c(Cl)cccc3Cl)n2)cc1`, for which the growth was 105%.

For `Oc1[nH]c2ccccc2c1/C=c1/ccc2c(c1)N=C(c1ccc(C(F)(F)F)cc1)N=2`, the growth is 72.3%.

For the compound `Brc1cccc(-n2ncc3c(Nc4ccc(-c5nnc(-c6ccccc6)o5)cc4)ncnc32)c1`, the growth is 104%.

Take `CCNC(=S)N(Cc1ccccc1)Cc1ccccc1`: the growth was 91%.

In the case of `COc1cccc(CC(C)=C(c2ccc(OCCCN(C)C)cc2)c2ccc(OCCCN(C)C)cc2)c1`, the growth is -86.5% (active).

Turning to `N[C@@H](CO)C(=O)O`, the growth was 104%.

Consider `O=C(c1ccc(C(F)(F)F)c(Cl)c1)N(Cc1ccc(Cl)cc1)c1ccc(-c2cc(C(F)(F)F)[nH]n2)c(O)c1`, for which the growth is 17.3%.

`c1ccc(C(Nc2ccccn2)(c2ccccc2)c2ccccc2)cc1`: the growth was 77.6%.

Turning to `CC[C@H](Nc1nc(N)nc(N)c1Cl)c1nc2cccc(NCc3ccc(C(=O)NO)cc3)c2c(=O)n1-c1ccccc1`, the growth was 21.9%.

For `N#Cc1nc(-c2ccc(Cl)cc2)cc(-c2ccc(Nc3nc(N4CCCCC4)nc(N4CCCCC4)n3)cc2)c1N`, the growth was 113%.

With `C#CC[C@@H]1C[C@]2(C)[C@H]3CC=C4[C@H]5[C@@H](C)[C@H](C)CC[C@]5(C(=O)NCCCCN)CC[C@@]4(C)[C@]3(C)CC[C@H]2C(C)(C)[C@H]1OC(C)=O`, the growth is 108%.

Turning to `Cn1nc(C(F)(F)F)cc1-c1c[nH]c(OCc2ccc(Cl)cc2)c(-c2ccc(Cl)c(C(F)(F)F)c2)c1=O`, the growth is 13%.

With `COc1ccc(NC(=O)c2ccc(C(F)(F)F)nc2Nc2ccc(Cl)cc2C)cc1Cl`, the growth was 10.1%.

On to `O=C(Cn1nncc1CN1C(=O)CSC1=O)Nc1ccc(F)cc1`, for which the growth was 107%.

Regarding `COc1ccc(NC(=O)/C=C/c2ccc(Cl)c(Cl)c2)cn1`, the growth is 84.6%.

For the compound `CCCCNCC(O)c1cc(-c2ccc(C(F)(F)F)cc2)nc(-c2ccc(C(F)(F)F)cc2)c1` (centres undefined), the growth is -74.9% (active).

For `CCCc1cc2c(cc1CN(Cc1cc3c(cc1CCC)OCO3)C(=N)OCC)OCO2`, the growth is 98.9%.

Regarding `CCCNC(=S)N/N=C(\C)c1ccccn1`, the growth was 49.3%.

On to `C#CC[C@@H]1C[C@]2(C)[C@H]3CC[C@@H]4[C@H]5C(C(=C)C)CC[C@]5(C(=O)NCCCN5CCN(CCCN)CC5)CC[C@@]4(C)[C@]3(C)CC[C@H]2C(C)(C)[C@H]1OC(C)=O` (some centres undefined), for which the growth was -61.3% (active).

With `COc1cc2nccc(Oc3ccc(NC(=O)C4(C(=O)Nc5c(F)cc(F)cc5F)CC4)cc3)c2cc1Oc1ccc(N)cn1`, the growth is 70%.

Regarding `COc1ccc2[nH]c(C(=O)OCc3ccc4cccc(O)c4n3)cc2c1`, the growth was -66.6% (active).

Take `CCOCC(O)(c1ccc(Cl)cc1)c1ccc(Cl)cc1`: the growth was 84.4%.

`Cc1cc(C)cc(NC(=O)Cn2nncc2CN2C(=O)CSC2=O)c1`: the growth was 110%.

For the compound `Cc1ccc(NC(=O)Cn2nncc2CN2C(=O)CSC2=O)cc1C`, the growth was 112%.

`COC(=O)/C=C/c1cc(OC(C)=O)c2c(c1)[C@@H](C(=O)OC)[C@H](c1ccc(OC(C)=O)c(OC(C)=O)c1)O2`: the growth was 20.6%.

For the compound `N=c1n(Cc2ccccc2)c(N)cc(=O)n1Cc1ccccc1`, the growth was 68.8%.

As to `CC(C)[C@H](CN)NC[C@H](C)NS(=O)(=O)c1ccc(C(C)(C)C)cc1`, the growth is 106%.

In the case of `COc1ccc(/C(=C\c2ccc3c(c2)OCO3)C(=O)Nc2nc3ccccc3s2)cc1`, the growth was 93.6%.

Take `Cc1ccc(-c2cnc3sc4ccc(Cl)cc4n23)cc1`: the growth is 106%.

As for `COc1cc(C2Nc3ccccc3S2)cc(CN2CCOCC2)c1O` (centres undefined), the growth was 122%.

Regarding `CC1=C(O)C(=O)C(c2c(C)cc(C)c(Br)c2C)=C(O)C1=O`, the growth was 70.1%.

For the compound `CC(C)OC(=O)c1ccc([N+](=O)[O-])cc1`, the growth is 112%.

Take `COc1cc(CN2CCO[C@H](COc3cccc(F)c3)C2)ccc1Cl`: the growth is 47.8%.

Regarding `COc1cc(NC(C)CCCN)c2ncccc2c1Oc1ccc(Cl)cc1` (centres undefined), the growth is 84.6%.

As to `OC(c1cc(-c2ccc(C(F)(F)F)cc2)nc(-c2ccc(C(F)(F)F)cc2)c1)C1CCCCN1` (centres undefined), the growth was -77% (active).

With `C=CCn1c(C)nc2cc(Nc3nc(Nc4ccc5nc(C)n(CC=C)c5c4)nc4ccccc34)ccc21`, the growth was 107%.

On to `Fc1ccc2c(CN3CCO[C@H](COc4cccc(Cl)c4)C3)c[nH]c2c1`, for which the growth was 85.8%.
